# Only a selection was taken, and the strongest signals are over-represented in it overall.
# B1: Tp0751, 83732 (protein)
# chain: MSYYHHHHHHLESTSLYKKAGFQHGHVPPRRIPPHDTFGALPTAALPSNARDTAAHPSDTADNTSGSSTTTDPRSHGNAPPAPVGGAAQTHTQPPVQTAMRIALWNRATHGEQGALQHLLAGLWIQTEISPNSGDIHPLLFFDREHAEITFSRASVQEIFLVDSAHTHRKTVSFLTRNTAISSIRRRLEVTFESHEVIHVRAVEDVARLKIGSTSMWDGQYTRYHAGPASAPSP
# What was measured:
# Test in all cases: glycan array binding signal (z-score within array); higher = stronger binding
# Details in all cases: glycan notation: IUPAC condensed, linker removed
# [1] = molecular target: Fuc(a1-2)Gal
# Method in brief: (§1)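 The Consortium for Functional Glycomics database supplied 3228 glycan arrays, of which those lacking an available protein sequence were dropped. The binding signal, a within-array Z-score, was averaged across arrays of the same protein sequence and across linkers. Negative scores can be read as non-binding.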
# [2] = molecular target: Fuc(a1-2)Gal(b1-4)GlcNAc(b1-2)Man(a1-3)[Fuc(a1-2)Gal(b1-4)GlcNAc(b1-2)Man(a1-6)]Man(b1-4)GlcNAc(b1-4)[Fuc(a1-6)]GlcNAc
# Method in brief: as §1
# [3] = molecular target: Fuc(a1-2)Gal(b1-4)GlcNAc(b1-6)GalNAc
# Method in brief: as §1
# [4] = molecular target: Fuc(a1-2)Gal(b1-4)[Fuc(a1-3)]GlcNAc(b1-3)Gal(b1-4)[Fuc(a1-3)]GlcNAc(b1-3)Gal(b1-4)[Fuc(a1-3)]GlcNAc
# Method in brief: as §1
# [5] = molecular target: Fuc(a1-2)Gal6S(b1-3)GlcNAc6S
# Method in brief: as §1
# [6] = molecular target: Fuc(a1-2)[Gal(a1-3)]Gal(b1-3)GlcNAc
# Method in brief: as §1
# [7] = molecular target: Fuc(a1-2)[Gal(a1-3)]Gal(b1-4)GlcNAc
# Method in brief: as §1
# [8] = molecular target: Fuc(a1-2)[Gal(a1-3)]Gal(b1-4)GlcNAc(b1-2)Man(a1-3)[Fuc(a1-2)[Gal(a1-3)]Gal(b1-4)GlcNAc(b1-2)Man(a1-6)]Man(b1-4)GlcNAc(b1-4)[Fuc(a1-6)]GlcNAc
# Method in brief: as §1
# [9] = molecular target: Fuc(a1-2)[GalNAc(a1-3)]Gal(b1-4)GlcNAc(b1-2)Man(a1-3)[Fuc(a1-2)[GalNAc(a1-3)]Gal(b1-4)GlcNAc(b1-2)Man(a1-6)]Man(b1-4)GlcNAc(b1-4)GlcNAc
# Method in brief: as §1
# [10] = molecular target: Fuc(a1-3)[Gal(b1-4)]GlcNAc(b1-6)[Gal(b1-3)GlcNAc(b1-3)]Gal(b1-4)Glc
# Method in brief: as §1
# [11] = molecular target: Gal(a1-3)Gal(b1-4)GlcNAc(b1-2)Man(a1-3)[Gal(a1-3)Gal(b1-4)GlcNAc(b1-2)Man(a1-6)]Man(b1-4)GlcNAc(b1-4)GlcNAc
# Method in brief: as §1
# [12] = molecular target: Gal(a1-3)Gal(b1-4)GlcNAc(b1-3)GalNAc
# Method in brief: as §1
# [13] = molecular target: Gal(b1-2)Gal
# Method in brief: as §1
# [14] = molecular target: Gal(b1-3)Gal
# Method in brief: as §1
# [15] = molecular target: Gal(b1-3)GlcNAc
# Method in brief: as §1
# [16] = molecular target: Gal(b1-3)GlcNAc(b1-3)Gal(b1-4)GlcNAc
# Method in brief: as §1
# [17] = molecular target: Gal(b1-3)GlcNAc(b1-3)Gal(b1-4)GlcNAc(b1-3)Gal(b1-4)GlcNAc(b1-2)[Gal(b1-3)GlcNAc(b1-3)Gal(b1-4)GlcNAc(b1-3)Gal(b1-4)GlcNAc(b1-6)]Man(a1-6)[Gal(b1-3)GlcNAc(b1-3)Gal(b1-4)GlcNAc(b1-3)Gal(b1-4)GlcNAc(b1-2)Man(a1-3)]Man(b1-4)GlcNAc(b1-4)[Fuc(a1-6)]GlcNAc
# Method in brief: as §1
# [18] = molecular target: Gal(b1-3)[Fuc(a1-4)]GlcNAc
# Method in brief: as §1
# [19] = molecular target: Gal(b1-3)[Fuc(a1-4)]GlcNAc(b1-2)Man
# Method in brief: as §1
# [20] = molecular target: Gal(b1-3)[GlcNAc(b1-6)]GalNAc
# Method in brief: as §1
# [21] = molecular target: Gal(b1-4)GlcNAc
# Method in brief: as §1
# [22] = molecular target: Gal(b1-4)GlcNAc(b1-2)Man(a1-3)[GlcNAc(b1-4)][Gal(b1-4)GlcNAc(b1-2)Man(a1-6)]Man(b1-4)GlcNAc(b1-4)GlcNAc
# Method in brief: as §1
# [23] = molecular target: Gal(b1-4)GlcNAc(b1-2)[Gal(b1-4)GlcNAc(b1-4)]Man(a1-3)[Gal(b1-4)GlcNAc(b1-2)[Gal(b1-4)GlcNAc(b1-6)]Man(a1-6)]Man(b1-4)GlcNAc(b1-4)GlcNAc
# Method in brief: as §1
# [24] = molecular target: Gal(b1-4)GlcNAc(b1-3)Gal(b1-4)Glc
# Method in brief: as §1
# [25] = molecular target: Gal(b1-4)GlcNAc(b1-3)Gal(b1-4)GlcNAc(b1-3)[Gal(b1-4)GlcNAc(b1-3)Gal(b1-4)GlcNAc(b1-6)]GalNAc
# Method in brief: as §1
# [26] = molecular target: Gal(b1-4)GlcNAc(b1-3)GalNAc
# Method in brief: as §1
# [27] = molecular target: Gal3S(b1-3)GalNAc
# Method in brief: as §1
# [28] = molecular target: Gal3S(b1-4)Glc
# Method in brief: as §1
# [29] = molecular target: Gal3S(b1-4)[Fuc(a1-3)]GlcNAc6S
# Method in brief: as §1
# [30] = molecular target: Gal3S6S(b1-4)GlcNAc6S
# Method in brief: as §1
# [31] = molecular target: Gal6S(b1-3)GlcNAc6S
# Method in brief: as §1
# [32] = molecular target: GalNAc(a1-3)Gal
# Method in brief: as §1
# [33] = molecular target: Glc(a1-6)Glc(a1-6)Glc(a1-6)Glc
# Method in brief: as §1
# [34] = molecular target: GlcNAc(a1-4)Gal(b1-4)GlcNAc(b1-3)Gal(b1-4)[Fuc(a1-3)]GlcNAc(b1-3)Gal(b1-4)[Fuc(a1-3)]GlcNAc
# Method in brief: as §1
# [35] = molecular target: GlcNAc(b1-2)Gal(b1-3)GalNAc
# Method in brief: as §1
# [36] = molecular target: GlcNAc(b1-2)[GlcNAc(b1-4)]Man(a1-3)[GlcNAc(b1-4)][GlcNAc(b1-2)[GlcNAc(b1-6)]Man(a1-6)]Man(b1-4)GlcNAc(b1-4)[Fuc(a1-6)]GlcNAc
# Method in brief: as §1
# [37] = molecular target: GlcNAc(b1-2)[GlcNAc(b1-6)]Man(a1-6)[GlcNAc(b1-2)Man(a1-3)]Man(b1-4)GlcNAc(b1-4)[Fuc(a1-6)]GlcNAc
# Method in brief: as §1
# [38] = molecular target: GlcNAc(b1-2)[GlcNAc(b1-6)]Man(a1-6)[GlcNAc(b1-4)][GlcNAc(b1-2)Man(a1-3)]Man(b1-4)GlcNAc(b1-4)GlcNAc
# Method in brief: as §1
# [39] = molecular target: GlcNAc(b1-3)Gal(b1-4)GlcNAc(b1-3)Gal(b1-4)GlcNAc(b1-3)Gal(b1-4)GlcNAc(b1-3)Gal(b1-4)GlcNAc(b1-2)Man(a1-3)[GlcNAc(b1-3)Gal(b1-4)GlcNAc(b1-3)Gal(b1-4)GlcNAc(b1-3)Gal(b1-4)GlcNAc(b1-3)Gal(b1-4)GlcNAc(b1-2)Man(a1-6)]Man(b1-4)GlcNAc(b1-4)[Fuc(a1-6)]GlcNAc
# Method in brief: as §1
# [40] = molecular target: GlcNAc(b1-3)Gal(b1-4)GlcNAc(b1-3)Gal(b1-4)GlcNAc(b1-3)Gal(b1-4)GlcNAc(b1-3)Gal(b1-4)GlcNAc(b1-2)[GlcNAc(b1-3)Gal(b1-4)GlcNAc(b1-3)Gal(b1-4)GlcNAc(b1-3)Gal(b1-4)GlcNAc(b1-3)Gal(b1-4)GlcNAc(b1-6)]Man(a1-6)[GlcNAc(b1-3)Gal(b1-4)GlcNAc(b1-3)Gal(b1-4)GlcNAc(b1-3)Gal(b1-4)GlcNAc(b1-3)Gal(b1-4)GlcNAc(b1-2)Man(a1-3)]Man(b1-4)GlcNAc(b1-4)[Fuc(a1-6)]GlcNAc
# Method in brief: as §1
# [41] = molecular target: GlcNAc(b1-3)Gal(b1-4)GlcNAc(b1-6)[Gal(b1-3)]GalNAc
# Method in brief: as §1
# [42] = molecular target: Man(b1-4)GlcNAc
# Method in brief: as §1
# [43] = molecular target: Neu5Ac(a2-3)Gal(b1-3)GlcNAc(b1-3)Gal(b1-4)GlcNAc
# Method in brief: as §1
# [44] = molecular target: Neu5Ac(a2-3)Gal(b1-3)[Fuc(a1-4)]GlcNAc(b1-3)Gal(b1-4)[Fuc(a1-3)]GlcNAc
# Method in brief: as §1
# [45] = molecular target: Neu5Ac(a2-3)Gal(b1-4)GlcNAc(b1-2)Man
# Method in brief: as §1
# [46] = molecular target: Neu5Ac(a2-3)Gal(b1-4)GlcNAc(b1-2)[Neu5Ac(a2-3)Gal(b1-4)GlcNAc(b1-4)]Man(a1-3)[GlcNAc(b1-4)][Neu5Ac(a2-3)Gal(b1-4)GlcNAc(b1-4)Man(a1-6)]Man(b1-4)GlcNAc(b1-4)GlcNAc
# Method in brief: as §1
# [47] = molecular target: Neu5Ac(a2-3)Gal(b1-4)GlcNAc(b1-3)Gal
# Method in brief: as §1
# [48] = molecular target: Neu5Ac(a2-3)Gal(b1-4)GlcNAc(b1-3)Gal(b1-4)GlcNAc(b1-2)Man(a1-3)[Neu5Ac(a2-3)Gal(b1-4)GlcNAc(b1-3)Gal(b1-4)GlcNAc(b1-2)Man(a1-6)]Man(b1-4)GlcNAc(b1-4)GlcNAc
# Method in brief: as §1
# [49] = molecular target: Neu5Ac(a2-3)Gal(b1-4)GlcNAc(b1-3)[Neu5Ac(a2-3)Gal(b1-4)GlcNAc(b1-6)]GalNAc
# Method in brief: as §1
# [50] = molecular target: Neu5Ac(a2-3)[GalNAc(b1-4)]Gal(b1-4)GlcNAc
# Method in brief: as §1
# [51] = molecular target: Neu5Ac(a2-3)[GalNAc(b1-4)]Gal(b1-4)GlcNAc(b1-3)GalNAc
# Method in brief: as §1
# [52] = molecular target: Neu5Ac(a2-6)Gal(b1-4)GlcNAc(b1-2)Man(a1-6)[Gal(b1-4)GlcNAc(b1-2)Man(a1-3)]Man(b1-4)GlcNAc(b1-4)GlcNAc
# Method in brief: as §1
# [53] = molecular target: Neu5Ac(a2-8)Neu5Ac(a2-3)[GalNAc(b1-4)]Gal(b1-4)Glc
# Method in brief: as §1
# [54] = molecular target: Neu5Ac9Ac(a2-6)Gal(b1-4)GlcNAc
# Method in brief: as §1
# [55] = molecular target: Neu5Gc(a2-3)Gal(b1-3)GlcNAc
# Method in brief: as §1
binder,measurement,setting,value
B1,glycan array binding signal (z-score),[1],-0.265
same,glycan array binding signal (z-score),[2],1.64
same,glycan array binding signal (z-score),[3],-0.071
same,glycan array binding signal (z-score),[4],0.013
same,glycan array binding signal (z-score),[5],1.11
same,glycan array binding signal (z-score),[6],1.77
same,glycan array binding signal (z-score),[7],0.066
same,glycan array binding signal (z-score),[8],-0.276
same,glycan array binding signal (z-score),[9],0.638
same,glycan array binding signal (z-score),[10],0.413
same,glycan array binding signal (z-score),[11],0.262
same,glycan array binding signal (z-score),[12],-0.025
same,glycan array binding signal (z-score),[13],2.31
same,glycan array binding signal (z-score),[14],0.017
same,glycan array binding signal (z-score),[15],-0.323
same,glycan array binding signal (z-score),[16],-0.382
same,glycan array binding signal (z-score),[17],-0.07
same,glycan array binding signal (z-score),[18],-0.004
same,glycan array binding signal (z-score),[19],-0.163
same,glycan array binding signal (z-score),[20],-0.373
same,glycan array binding signal (z-score),[21],0.21
same,glycan array binding signal (z-score),[22],-0.493
same,glycan array binding signal (z-score),[23],0.31
same,glycan array binding signal (z-score),[24],-0.441
same,glycan array binding signal (z-score),[25],1.78
same,glycan array binding signal (z-score),[26],-0.427
same,glycan array binding signal (z-score),[27],3.13
same,glycan array binding signal (z-score),[28],5.83
same,glycan array binding signal (z-score),[29],1.94
same,glycan array binding signal (z-score),[30],2.54
same,glycan array binding signal (z-score),[31],2.18
same,glycan array binding signal (z-score),[32],-0.699
same,glycan array binding signal (z-score),[33],1.24
same,glycan array binding signal (z-score),[34],1.63
same,glycan array binding signal (z-score),[35],-0.378
same,glycan array binding signal (z-score),[36],-0.299
same,glycan array binding signal (z-score),[37],0.781
same,glycan array binding signal (z-score),[38],-0.584
same,glycan array binding signal (z-score),[39],-0.326
same,glycan array binding signal (z-score),[40],-0.088
same,glycan array binding signal (z-score),[41],-0.81
same,glycan array binding signal (z-score),[42],-0.599
same,glycan array binding signal (z-score),[43],0.058
same,glycan array binding signal (z-score),[44],0.658
same,glycan array binding signal (z-score),[45],6.75
same,glycan array binding signal (z-score),[46],-0.386
same,glycan array binding signal (z-score),[47],-0.332
same,glycan array binding signal (z-score),[48],0.542
same,glycan array binding signal (z-score),[49],-0.246
same,glycan array binding signal (z-score),[50],-0.76
same,glycan array binding signal (z-score),[51],0.098
same,glycan array binding signal (z-score),[52],-0.478
same,glycan array binding signal (z-score),[53],-0.022
same,glycan array binding signal (z-score),[54],-0.145
same,glycan array binding signal (z-score),[55],0.052

# From the supplement of paper PMC8728848
